Data reported in PubChem BioAssay (NCI).
This is part of a sample that, as a whole, favours compounds with a hit. Of some 83,000 tested, about 20% had one in any assay.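 48-hour exposure, single concentration, 96-well plates; percent growth endpoint where 0 means no net growth. Active: below 10.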 Values without a mark were called inactive. Activity calls are given as the source filed them.

Key:
Assay in all cases: NCI-60 one-dose screen, 48 h (100 = growth as untreated, 0 = no growth, -100 = all killed)
Conditions in all cases: 10 µM
T-47D breast = test system: T-47D breast
BT-549 breast = test system: BT-549 breast
MDA-MB-435 melanoma = test system: MDA-MB-435 melanoma
SW-620 colon = test system: SW-620 colon
MCF7 breast = test system: MCF7 breast
HCT-116 colon = test system: HCT-116 colon
HCC-2998 colon = test system: HCC-2998 colon

Row | SMILES | growth (T-47D breast) | growth (BT-549 breast) | growth (MDA-MB-435 melanoma) | growth (SW-620 colon) | growth (MCF7 breast) | growth (HCT-116 colon) | growth (HCC-2998 colon)
1 | COc1ccc(C(C)=O)cc1N1C(=O)C2C(C1=O)C1(c3ccccc3)C(=O)C2(c2ccccc2)C(c2ccc(C)cc2)=C1c1ccc(C)cc1 (stereo unspecified) | 32.3% | 38.4% | 35.6% | 27.1% | 15.6% | 24.3% | 46.6%
2 | CC(C)C[C@H](NC(=O)Cn1ccc(Nc2ccccc2)cc1=O)B(O)O | -4.25% (active) | 9.01% (active) | -85.4% (active) | 15% | 28.2% | -6.59% (active) | 9.37% (active)
3 | Cc1nc2scc(-c3ccc(Cl)cc3)n2c(=O)c1CCN1CCOCC1 | 76.6% | 103% | 95.8% | 105% | 90.2% | 105% | 106%
4 | COc1ccccc1NC1=C(N2CCCCC2)C(=O)c2ccccc2C1=O | 77.4% | 94.2% | 93.2% | 93.4% | 74.8% | 78.1% | 91.7%
5 | COc1ccc(-c2nc3sc(-c4ccccc4)c(-c4ccccc4)n3c2/C=C/c2ccc(F)cc2)cc1 | 77.6% | 112% | 97.1% | 95.5% | 73.8% | 77.3% | 92.8%
6 | O=C1NN(c2ccccc2)C(c2cccnc2)=N/C1=C\c1cccnc1 | 96.7% | 101% | 92.4% | 110% | 92.1% | 91.9% | 99%
7 | COc1ccc(-c2nc(-c3nc4ccc(OC)cc4[nH]3)c3ccccn23)cc1 | 36.7% | 77.6% | 81.5% | 93.3% | 69.4% | 66.4% | 86.4%
8 | COc1cc(C(=O)n2nc(N)c3c(C)cc(C)nc32)cc(OC)c1OC | 98.5% | 79.7% | -12.7% (active) | 31.5% | 45.3% | 70.2% | 95.6%
9 | NS(=O)(=O)c1ccc(N2N=C(c3ccc(-c4ccccc4)cc3)CC2c2ccc(Cl)cc2)cc1 (stereo unspecified) | 74.6% | 116% | 77.4% | 93.2% | 62.6% | 50.4% | 89.3%
10 | Cc1nnc2c3nnc(-c4ccc(Cl)cc4)n3c3ccccc3n12 | 105% | 91.5% | 94.9% | 106% | 101% | 101% | 102%
11 | CCCCCC(=O)N1c2ccccc2NC2=C(C(=O)CC(c3ccc(OC)c(OC)c3)C2)C1c1ccc(C(F)(F)F)cc1 (stereo unspecified) | 36.9% | 75.9% | 62.4% | 68.8% | 50.2% | 39.3% | 81.2%
12 | O=C1/C(=C/c2ccc(O)cc2)Cc2ccc(Cl)cc21 | 80.4% | 59% | 78% | 98.7% | 58.8% | 88.4% | 115%
13 | CC1=CSC2=NC(c3ccc(Cl)c(Cl)c3)=CC(c3ccc(Cl)cc3)N12 (stereo unspecified) | 21.3% | 7.99% (active) | 10.4% | 26.4% | 54.3% | 3.71% (active) | 100%
14 | O=C(CSc1nnc(-c2ccc(Cl)cc2)o1)c1ccccc1 | 93% | 98.3% | 109% | 107% | 102% | 92.2% | 87.5%
15 | Cc1cc(/C=C2\SC(=Nc3ccccc3)N(C3CCCC3)C2=O)c(C)n1-c1ccc(Cl)cc1 | -49.3% (active) | -57.6% (active) | -82.4% (active) | -61.6% (active) | -56.5% (active) | -50.5% (active) | -83.8% (active)
16 | Cc1ccc([P+](Cc2ccccc2)(c2ccccc2)c2ccccc2)cc1 | -3.45% (active) | -4.96% (active) | 2.32% (active) | 24.4% | 9.62% (active) | 4.1% (active) | 21.6%
17 | COc1cc(-c2nc3ccc(C)cc3[nH]2)ccc1OCc1nnc(-c2ccc(CC(C)C)cc2)o1 | 77.2% | 101% | 99.6% | 106% | 79.8% | 97.1% | 115%
18 | CCOC(=O)c1c(C)n(-c2ccc(Cl)cc2)c2ccc(OC(=O)/C=C/c3ccccc3)cc12 | 82.7% | 82.2% | 9.43% (active) | 67% | 59.6% | 90.6% | 102%

Row | SMILES | growth (T-47D breast) | growth (BT-549 breast) | growth (MDA-MB-435 melanoma) | growth (SW-620 colon) | growth (MCF7 breast) | growth (HCT-116 colon) | growth (HCC-2998 colon)
19 | CCOC(=O)c1c(Cl)c2c(n1Cc1cccc(OC)c1)-c1oncc1CC2 | 35.5% | 21.7% | -28% (active) | 34.5% | 15.2% | 18.5% | 39.8%
20 | COc1ccc2oc(=O)cc(C3c4ccc([nH]4)C(c4cc(=O)oc5ccc(OC)cc45)c4ccc([nH]4)C(c4cc(=O)oc5ccc(OC)cc45)c4ccc([nH]4)C(c4cc(=O)oc5ccc(OC)cc45)c4ccc3[nH]4)c2c1 (stereo unspecified) | -28.7% (active) | -73.8% (active) | 1.62% (active) | -64.1% (active) | -29.7% (active) | -70.4% (active) | 30.5%
21 | COc1cc(-c2nc3ccccc3[nH]2)ccc1OCC(=O)N=Nc1c(O)[nH]c2ccccc12 | 32.6% | 104% | 79.1% | 64.8% | 28% | 31.6% | 96.1%
22 | CCOCC[P+](c1ccccc1)(c1ccccc1)c1ccccc1 | 18% | 36.9% | 28.8% | 60% | 31.1% | 38.1% | 31.7%
23 | CNC(=S)Sc1ccc([N+](=O)[O-])cc1[N+](=O)[O-] | 32.2% | 20.5% | 29.5% | 36.8% | 31.5% | 27.7% | 75.1%
24 | COc1cccc(-c2nnc(COc3ccc(-c4nc5ccccc5[nH]4)cc3OC)o2)c1 | 73.6% | 81.7% | 94.9% | 110% | 73.6% | 73% | 105%
25 | O=C(CCl)N1c2ccccc2Sc2ccc3ccccc3c21 | -68.2% (active) | -40.9% (active) | -34.7% (active) | -65.6% (active) | 10% (active) | -99.6% (active) | -94.4% (active)
26 | O=C(Nc1ccc(OCc2nnc(-c3ccccc3)o2)c(F)c1)Nc1ccc(Cl)c(Cl)c1 | 33.7% | 79% | 68.8% | 66.3% | 57.7% | 49.2% | 58.5%
27 | COc1ccc(-c2nc(NC(=O)CS(=O)(=O)c3ccc(F)cc3)sc2C)cc1 | 33.2% | 66.3% | 75% | 50.9% | 57.9% | 44.7% | 47.4%
28 | COc1cc(Cn2c(-c3ccccc3)c(Cl)c3c2-c2oncc2CC3)cc(OC)c1 | 73.8% | 87.4% | -0.829% (active) | 15.8% | 102% | 47.5% | 84.4%
29 | CN(C)CCCN1c2ccccc2Sc2ccc(C(F)(F)F)cc21 | 5.93% (active) | 25.7% | -39.3% (active) | 9.61% (active) | -39.7% (active) | 1.99% (active) | -65.9% (active)
30 | COc1ccc(COC(=O)CC(C)C)cc1 | 96.7% | 100% | 107% | 105% | 99.7% | 96.3% | 103%
31 | CCCc1c(CC)c(=N)c2ccccc2n1C | 73% | 81.8% | 7.61% (active) | 57.8% | 32% | 27.7% | 15.5%
32 | COc1ccc(-c2nc(-c3nc4ccc(C)cc4[nH]3)c3ccccn23)cc1 | 19.3% | 68.1% | 62.9% | 61.2% | 35% | 41.1% | 36.4%
33 | CCCCCCCCCCCC(c1ccccc1)N(C)C (stereo unspecified) | 99.7% | 101% | 102% | 95.4% | 91.3% | 94.4% | –
34 | C#Cc1ccc(-n2c(/C=C/c3cc(OC)c(OC)c(OC)c3)nc3ncccc3c2=O)cc1 | 58.9% | 59.7% | -9.47% (active) | 49.1% | 25% | 54.2% | 91%
35 | COc1ccc2c(=O)cc(C(Cl)(Cl)Cl)oc2c1 | 4.96% (active) | -11.9% (active) | -81% (active) | -2.53% (active) | -9.4% (active) | 4.23% (active) | -30% (active)
36 | C#CCNCCCN1C(=O)c2ccc3c4c(ccc(c24)C1=O)C(=O)N(CCCNCC#C)C3=O | -52.1% (active) | -93.8% (active) | -66.9% (active) | -59.8% (active) | -72.7% (active) | -25% (active) | -90% (active)
